This is an account of results in PubChem BioAssay (NCI).

About 83,000 compounds went through this panel and 20% of them were active in at least one assay; those are over-represented in the sample as a whole.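 Single-concentration screen, 48 h exposure, 96-well plates. Endpoint: percent growth. Below 10 = active.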 Calls of active or inactive are those of the source.

For this assay, the system named is OVCAR-8 ovarian. As to the kind of experiment: NCI-60 one-dose screen, 48 h (100 = growth as untreated, 0 = no growth, -100 = all killed). The following applies: 10 µM unless noted.
As for `CN1CCN(Cc2ccc(NC(=O)c3cncc(C#Cc4cnc5ccc(OCC6(C)COC6)nn45)c3)cc2C(F)(F)F)CC1`, the growth was -15.3% (active).
The value for `CC(=O)c1cc(C(=O)c2ccc(Br)cc2)n2cc(C)cc(C)c12` was 98.9% (inactive); that for `COC(=O)C[Se]C(=O)Cc1c(C)n(C(=O)c2ccc(Cl)cc2)c2ccc(OC)cc12` was 41.4% (inactive).
As for `N#Cc1cccc(CN2CCC3=C(C2)C(=O)N(Cc2ccc(Cl)cc2)C2=NCCCN23)c1`, the figure is 21.5% (inactive); as for `C=CCn1c(SCC(=O)Nc2ccc(C(=O)/C=C/c3ccc(C)cc3)cc2)nnc1-c1c[nH]c2ccccc12`, 90.9% (inactive); as for `CCCn1cnc2c(c1=N)C(c1ccc(OC)cc1)c1sc3c(CC)cccc3c1O2` (stereo not drawn), 26.9% (inactive).
The value for `Cc1ccc(-c2cc3nc(C(Cl)Cl)nc(C)n3n2)cc1` was 102% (inactive); that for `CCOC(=O)C(=O)CC(=O)N1C(=S)NC(=O)C1CC(C)C` (stereo not drawn) was 101% (inactive).
For the compound `COc1ccc(-c2nc(C(Cl)Cl)nc3cc(-c4ccccc4)nn23)cc1`, the growth is -34.3% (active).
With `CNC(=O)c1cc(-c2ccc(NS(=O)(=O)c3ccc(C)cc3)cc2)nc2cccnc12`, the growth was 99.5% (inactive).
As for `NC(N)=Nc1ccc(Oc2cccc(Nc3ccc(Cl)c(C(F)(F)F)c3)c2)cn1`, the figure is -66% (active); as for `CCN1CCN(Cc2ccc(C(=O)Nc3ccc(C)c(Oc4ccc(-c5[nH]nc6ncnc(N)c56)cc4)c3)cc2C(F)(F)F)CC1`, 96.7% (inactive); as for `COc1ccc(NC(=O)Nc2ccc3c(ccn3C(=O)c3cccc(F)c3)c2)cc1`, 89.1% (inactive).
With `CCn1c(SCC(=O)Nc2cccc(C(=O)/C=C/c3ccccc3Cl)c2)nc2ccccc2c1=O`, the growth was 98.9% (inactive).
As for `COc1ccc(-c2nn(-c3ccc(S(C)(=O)=O)cc3)cc2/C=N/O)cc1`, the figure is 101% (inactive); as for `NC(N)=Nc1ccc(Oc2ccc(Nc3ccc(Cl)c(C(F)(F)F)c3)cc2)cc1`, 55.1% (inactive); as for `COc1ccc(NC(=O)CSc2nnc(-c3ccc4nc(-c5ccc(OC)c(OC)c5)[nH]c4c3)o2)cc1OC`, 101% (inactive).
The value for `Cc1ccc(-n2c(/C=C3\C(=O)Nc4ccccc43)ccc2CO)cc1` was 94.3% (inactive).
As for `O=C(NNc1nc2cc(F)ccc2n2c(CO)ccc12)c1cnccn1`, the figure is 10.9% (inactive); as for `Nc1ccccc1NC(=O)c1ccc(NC(=O)C/C=C/c2cccnc2)cn1`, 21.5% (inactive); as for `Cn1ccnc1C(=O)/C=C/c1ccc(CNC(=O)c2c(F)c(F)c(F)c(F)c2F)cc1`, 90.1% (inactive).
Turning to `C#C[C@]1(O)CC[C@H]2[C@@H]3CC=C4c5sc(-c6cccc(O)c6)nc5CC[C@]4(C)[C@H]3CC[C@@]21C`, the growth is 9.55% (active).
For `COc1cc2c(cc1OC)C(Sc1ccc(F)cc1)c1c(nc(N)c(C#N)c1N)O2` (stereo not drawn), the growth was -15% (active).
As for `N#Cc1cn(Cc2ccc(Cl)cc2Cl)c(C(=O)c2ccc(Br)cc2)c1N`, the figure is 84.5% (inactive); as for `O=C(O)c1ccc(-n2cc(CNc3cc(F)c(F)c(F)c3)c(-c3cccc(F)c3)n2)cc1`, 82.8% (inactive).
As for `CCc1cccc(NC(=O)CNc2cc(S(=O)(=O)N(C)C)cc(C)c2C)c1`, the figure is 97.7% (inactive).
As to `COc1ccc2c(c1)c(-c1cc(N)n3nc(-c4cn(C)c5ccc(OC)cc45)cc3n1)cn2C`, the growth was 97.9% (inactive).
The value for `C=C(C=O)[C@@H]1CC[C@]2(COC(C)=O)CC[C@]3(C)C(CC[C@@H]4[C@@]5(C)CC[C@H](OC(C)=O)C(C)(C)[C@@H]5CC[C@]43C)[C@@H]12` (stereo partly drawn) was 15.3% (inactive); that for `COc1ccc(-c2nc3ccc(-c4nnc(SCC(=O)Nc5ccc(C(=O)/C=C/c6ccc(Cl)cc6)cc5)o4)cc3[nH]2)cc1` was 105% (inactive).
As for `COc1ccc(/C=C(\C#N)C(=O)N2c3ccccc3Sc3ccc(SC)cc32)cc1F`, the figure is 91.4% (inactive); as for `O=C(CNc1nc(-c2cccc([N+](=O)[O-])c2)cs1)Nc1cccc(Cl)c1`, 101% (inactive).
The value for `CC1(C)CC[C@]23CC[C@]4(C)[C@H](CC[C@@H]5[C@@]6(C)CCCN(CO)C(C)(C)[C@@H]6CC[C@]54C)[C@H]2[C@H]1OC3` was 101% (inactive); that for `C=C(C=O)[C@@H]1CC[C@]2(C)[C@H](CC=C3[C@H]4[C@@H](C)[C@H](C)CC[C@]4(C(=O)OC)CC[C@]32C)[C@@]1(C)CCC#N` was 20.1% (inactive); that for `CN(C)C(=O)c1cc(-c2ccc3ncnc(NCc4ccccc4)c3c2)cnc1N` was 97.3% (inactive).
As to `O=S(=O)(NCCCNc1nccc(-c2[nH]c(-c3ccccc3)nc2-c2ccc(Cl)c(O)c2)n1)c1cccc2ccccc12`, the growth is 27.1% (inactive).
As for `Nc1ccccc1NC(=O)c1ccc(NC(=O)C/C=C/c2cccnc2)cc1`, the figure is 26.3% (inactive); as for `COc1cc(-c2nc(SCCC(C)C)nc(NNC(=O)c3ccncc3)c2C#N)cc(OC)c1OC`, 70% (inactive); as for `O=C(NNc1nc2cc(F)c(F)cc2n2cccc12)c1cnccn1`, 16.6% (inactive).
